From PubChem BioAssay AID1477 (National Center for Advancing Translational Sciences (NCATS), 2009)
The campaign covered roughly 230,000 compounds. Fewer than 10 were called active. Inconclusive results (about 3%) are left out. Calls follow the shape of the dose curve; as a rule, active = well fitted curve in the direction sought with a large enough effect; inconclusive = small, poorly fitted or top-dose-only effect, or effect the other way, or another doubt; inactive = no such curve, though single readings can be large or run the other way. The list is a sample of the results.

target: Runt-related transcription factor 1 (Homo sapiens) + Core-binding factor subunit beta (Homo sapiens) (UniProt Q01196+Q13951); experiment: qHTS Assay for Compounds Blocking the Interaction Between CBF-beta and RUNX1 for the Treatment of Acute Myeloid Leukemia; details: AlphaScreen CBFb-His/RUNX1-biotin binding, biochemical; series mostly up to 59.8 µM; also: % of control where 0% means no effect
Sequence (Q01196 whole entry, looked up): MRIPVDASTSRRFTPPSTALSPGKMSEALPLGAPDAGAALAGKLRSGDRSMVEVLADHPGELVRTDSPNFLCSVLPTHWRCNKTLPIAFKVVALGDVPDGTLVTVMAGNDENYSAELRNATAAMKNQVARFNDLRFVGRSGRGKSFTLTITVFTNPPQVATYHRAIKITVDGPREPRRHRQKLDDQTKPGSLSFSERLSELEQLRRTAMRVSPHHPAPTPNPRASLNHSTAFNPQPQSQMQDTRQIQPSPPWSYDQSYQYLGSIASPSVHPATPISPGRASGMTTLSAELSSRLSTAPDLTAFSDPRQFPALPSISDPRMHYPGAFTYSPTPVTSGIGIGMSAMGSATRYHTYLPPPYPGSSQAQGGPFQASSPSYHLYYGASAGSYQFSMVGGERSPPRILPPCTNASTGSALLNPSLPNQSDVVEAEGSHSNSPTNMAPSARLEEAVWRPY
Sequence (Q13951 whole entry, looked up): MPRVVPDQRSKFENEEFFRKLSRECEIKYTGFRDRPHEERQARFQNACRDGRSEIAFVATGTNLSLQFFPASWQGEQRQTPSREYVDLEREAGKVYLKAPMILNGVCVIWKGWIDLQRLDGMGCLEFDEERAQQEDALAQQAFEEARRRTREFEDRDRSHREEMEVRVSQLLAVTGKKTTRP
Text: NIH Chemical Genomics Center [NCGC]
NIH Molecular Libraries Probe Production centers Network [MLPCN]
Assay Submitter (PI): Paul Liu
Core Binding Factor (CBF) abnormalities are associated with 20-25% of all acute myeloid leukemias (AML), of which 5-10% are further sub classified as acute myelomonocytic leukemia with eosinophilia, also known as M4Eo in the FAB classification scheme. This subtype of leukemia is usually associated with chromosome 16 inversion (p13:q22). Chromosome 16 inversion results in formation of the fusion oncogene CBFB-MYH11, which encodes the fusion protein CBF-beta-SMMHC.
It has been hypothesized that the interference of CBF-beta and RUNX1 binding could have therapeutic implications for patients with CBF mediated leukemias. We developed a CBF-beta and RUNX1 binding assay in AlphaScreenTM format and optimized it for high throughput screening to search for inhibitors. The goal of this project is to screen MLPCN's compound collection (MLSMR) for identifying the inhibitors of the interaction between CBF-beta and RUNX1 proteins as research probes. If these probes work well in the animal models, the ultimate goal of this project is to development a new drug treatment for this disease.
This assay can not be used to assess how apparent inhibitors interfere with protein binding, and whether inhibitors specifically bind to either protein. Disruption of this protein-protein interaction, through any mechanism, is the intended target activity.
NCGC Assay Protocol Summary:
Step, Parameter, Description
(1) Reagent, 3 uL CBFb-His/RUNX1-biotin mix incubated together for 20 minutes at room temperature (30 nM each)
(2) Compound or control, 23 nL compound stock solution
(3) Incubation, 15 minutes at Room temperature
(4) Reagent, 1 uL 50 ng each of beads (Nickel beads and streptavidin beads)
(5) Incubation, 90 minutes at Room temperature
(6) Detection, Excitation=365 nm Emission=440 nm, Envision reader in AlphaScreenTM mode
Keywords: MLSMR, MLPCN, NIH Roadmap, qHTS, NCGC, Core binding factor, CBF, CBF-beta, Acute myeloid leukemia

activity, negative = inhibition, inactive:
O=C(c1ccccc1)c1cc(-c2ccccn2)c(N2CCOCC2)s1
CC1CN(c2nc(Nc3ccccc3)nc(N)c2[N+](=O)[O-])CC(C)O1 (stereo not given)
OCCC#Cc1ccc(CN2CCN(Cc3ccsc3)C(CCO)C2)cc1 (stereo not given)
O=C(O)c1ccc(/C=C2/SC(=S)N(c3cccc(C(F)(F)F)c3)C2=O)cc1
COc1ccc2nc(NC(=O)NC3CCCCC3)sc2c1
COc1ccc(Br)cc1C1C2C=CCC(C)C2C(=O)N1Cc1ccccc1 (stereo not given)
COc1cc(C(=O)NCc2nnc(SCC(=O)Nc3nc4ccc(C)cc4s3)o2)cc(OC)c1OC
COCc1cc(=O)[nH]c(-c2ccc(C(F)(F)F)cc2)n1
COc1ccc(N2C(=O)/C(=C\c3ccco3)N=C2SCC(N)=O)cc1Cl
COc1ccc(Cl)cc1NC(=O)NC(C)C(C)(C)C (stereo not given)
CC(C)=CCC[C@]1(C)[C@@H](CC=C(C)C)C[C@@]2(CC=C(C)C)C(=O)[C@]1(C(=O)C(C)C)C(=O)C(CC=C(C)C)=C2O
COc1ccc(/C=C/C(=O)Nc2ccc(C)cc2)cc1S(=O)(=O)N1CCOCC1
Cc1ccc(CNC(=O)C2(C(F)(F)F)C/C(=C\CCO)CCCO2)o1 (stereo not given)
C[C@H]1CCC[C@@]2(C)CCCC[C@]12O
Oc1ccc(-c2c(-c3ccccc3)nn3c(C(F)(F)F)cc(C(F)(F)F)nc23)cc1
COc1ccc2oc(-c3cccc(NC(=O)CSc4ccc(Cl)cc4)c3)nc2c1
CC[C@H](C)[C@@H](NC(=O)O[C@@H]1C(=O)c2cc(OC)ccc2O[C@H]1c1cccc(OC)c1)C(=O)OC
COc1ccc(C2/C=C\CN(C(=O)c3ccc(C)cc3)C(Cc3ccccc3)C(=O)N2Cc2ccc(F)cc2)cc1 (stereo not given)
H-EHIPA-OH
COC(=O)C(CC(C)C)NS(=O)(=O)c1cc(Br)ccc1Br (stereo not given)
Cc1ccc(C(=O)N/N=C\c2cc(Br)c(Br)o2)cn1
COc1ccc(C2/C=C\CN(CC(C)C)CC(=O)N2Cc2ccc(F)cc2)cc1 (stereo not given)
COc1ccc(C(=O)CSc2nnc(NC(=O)C3CC(=O)N(c4cccc(OC)c4)C3)s2)cc1 (stereo not given)
COc1ccc(/C=N/NC(=O)Cn2cc(C(F)(F)F)ccc2=O)cc1
COC(=O)c1c(NC(=O)CN(c2ccc(C)c(C)c2)S(C)(=O)=O)sc2c1CCCC2
COc1ccc(C(CCN2CCOCC2)c2c(OC)cc(OC)c3c2OC(=O)CC3c2ccc(OC)cc2)cc1 (stereo not given)
COC(=O)c1nc2n(n1)C(c1ccc([N+](=O)[O-])cc1)C(C(=O)Nc1ccc(Cl)cc1)=C(C)N2 (stereo not given)
O=C(COC(=O)c1ccc(S(=O)(=O)Nc2ccccc2)cc1)NCC1CCCO1 (stereo not given)
C=C1CCN(Cc2ccc(OC)cc2)S(=O)(=O)c2ccccc21
CC(C)C(NS(=O)(=O)c1ccc(-c2ccc(Br)cc2)cc1)C(=O)O (stereo not given)
CCCC(O)(CCC)C(=O)NN(C(=O)CCl)c1cccc(C)c1
COc1ccc(C(=O)Nc2ccc(-n3nncc3C(C)(C)C)cc2)cc1
C=CCOC(=O)C(=C)C
NCCCCC(N)C(=O)O (stereo not given)
O=C(Cn1c(COc2ccccc2)nc2ccccc21)Nc1cc(Cl)c(Cl)cc1Cl
C/C(=N\NC(=O)CNC(=O)C(c1ccccc1)c1ccccc1)c1ccc(C)cc1
COc1ccc(C(=O)NC2CCN(C(=S)NCCc3ccccc3)CC2)cc1
O=C(Nc1cc(C(F)(F)F)ccc1Cl)c1cc2nc3c(c(C(F)(F)F)n2n1)CCCC3
Cc1cc(OCCCCOc2ccc(C#N)cc2)ccc1[N+](=O)[O-]
Cc1cc2c(cc1C)N(Cc1ccccc1)C1=NCCCN12
CCCc1cc(=O)[nH]c(SCC(=O)N2CCN(S(=O)(=O)c3ccc(C)cc3C)CC2)n1
CCOC(=O)c1nn(-c2cccc(C)c2)cc1C(=O)c1ccccc1
COc1ccc(-c2nc3c(c4c2C[C@H](c2ccccc2)OC4)CN(C(=O)c2ccco2)CC3)c(C)c1 5.84% [at 13.1 µM]
COc1ccc(-c2ccc(OC(=O)NC3CCS(=O)(=O)C3)cc2)cc1 (stereo not given)
COc1ccccc1/C=C/CN1CCC(CO)(Cc2ccccc2)CC1
CC(=O)c1c(O)cc2n(c1=O)-c1ccc(Cl)cc1C2(C)C
C/C(=C\c1ccccc1)C1NC(=O)c2c(sc3c2CCCC3)N1 (stereo not given)
Cc1ccc(-n2cc(CN(C)Cc3nccn3C)c(-c3cccc(C)c3)n2)cc1
CC(/C=C/c1ccco1)=N/NC(=O)C1COc2ccccc2O1 (stereo not given)
CCOc1cccc2c1OC1(CCCCC1)N1N=C(c3cccnc3)CC21 (stereo not given)
OCCNCCOc1ccc(Cl)c(Cl)c1
Cc1c(CCO)c(=O)[nH]n1C(=O)c1c(F)cccc1F
O=C1C[C@@H](c2ccc3ccccc3c2)N1S(=O)(=O)c1ccccc1[N+](=O)[O-]
CCOC(=O)Cn1c(=O)sc2cccc(Cl)c21
O=C(CC1C(=O)NCCN1Cc1ccc(-c2ccccc2)cc1)NCC1CCOCC1 (stereo not given)
CCO[C@H]1OC(C(=O)Nc2ccccc2)=C[C@@H](C2CC2)[C@@H]1CCCO
Cc1ccc2nc(-c3cccnc3)c(NC3CCCC3)n2c1
CCCCC/C=C\C/C=C\C/C=C\CCCCCCC(N)=O
Cc1ccc(C2=NN(C(=O)COc3ncnc4ccccc34)C(c3ccco3)C2)cc1 (stereo not given)
O=C(Cc1ccc(S(=O)(=O)N2CCCC2)s1)NC1CCCCCC1
O=C(Nc1ccc(-c2csc(Nc3cccc(C(F)(F)F)c3)n2)cc1)c1cccc(C(F)(F)F)c1
CC[C@H](C)[C@H](NC(=O)[C@H](Cc1ccc(O)cc1)NC(=O)[C@@H](NC(=O)[C@H](CCCN=C(N)N)NC(=O)[C@@H](N)CC(=O)O)C(C)C)C(=O)N[C@@H](Cc1cnc[nH]1)C(=O)N1CCC[C@H]1C(=O)N[C@@H](Cc1ccccc1)C(=O)O
COc1ccc(CCn2c(NN=C3CCCC3)nc3c2c(=O)[nH]c(=O)n3C)cc1
CN(C)/C=C(/C(=O)c1ccc(F)cc1)S(=O)(=O)c1ccc(F)cc1
COc1ccc(C2c3[nH]c4ccccc4c3CCN2CCCn2cccn2)cc1C (stereo not given)
S=c1nc(C23CC4CC(CC(C4)C2)C3)nc2sccn12
Cc1ccc(-c2ccc(/C=C(\C#N)C(N)=S)o2)c([N+](=O)[O-])c1
Cc1cccc(N2CCN(C(=O)c3cccc(S(=O)(=O)N4CCc5ccccc5C4)c3)CC2C)c1 (stereo not given)
CCO[C@@H]1OC(C(=O)NC2CC2)=C[C@H](C)[C@H]1CCCO
CCC1(CC)C(=O)C2=C3C1[C@H](C(=O)OC)C=C(C(=O)OC)C[C@H]3[C@H]1C(=O)N(Cc3ccccc3)C(=O)[C@H]1[C@H]2C (stereo not given in full)
CC(=O)OCC(NC(=O)C(Cc1ccccc1)NC(=O)OC(C)(C)C)C1OC(n2ccc(=O)[nH]c2=O)C(OC(C)=O)C1OC(C)=O (stereo not given)
COc1cc(S(=O)(=O)N2CCOCC2)ccc1NC(=O)COc1ccc(N(C)S(=O)(=O)c2ccc(C)cc2)cc1
CNC(=O)/C(C#N)=C/c1c(F)cccc1Cl
CCCCNC(=O)CSc1nc2ccc(NC(=O)CSc3nnc(N)s3)cc2s1
CN(CC(=O)Nc1ccc(F)cc1)CC(=O)Nc1ccc(Cl)c(S(=O)(=O)N2CCOCC2)c1
NC(=O)c1ccc(NC(=O)COC(=O)c2c3c(nc4ccccc24)/C(=C\c2ccc4c(c2)OCO4)CCC3)cc1
COc1cc(OC)c2c(C)cc(=O)oc2c1C(CCN1CCCCC1)c1ccc(N(C)C)cc1 (stereo not given)
Cc1cc(C(=O)NCCc2ccc(Cl)cc2)n(-c2ccccc2)n1
Cc1ccc(CNC(=O)C2(C(F)(F)F)C/C(=C\Cc3ccccc3)CCCO2)o1 (stereo not given)
CCCN1CCC(=O)N(C(CSc2ccc(C)cc2)Cc2ccccc2)CC1 (stereo not given)
Cn1ncc(N2CCN(S(=O)(=O)c3ccc(Br)cc3)CC2)c(Cl)c1=O
CC1(C)OC(C(O)(c2ccccc2)c2ccccc2)C(C(O)(c2ccccc2)c2ccccc2)O1 (stereo not given) 6.37% [at 13.1 µM]
CCc1c(C)nc2c(-c3ccccc3)c(C)nn2c1Nc1ccc(NC(C)=O)cc1
Cn1ncc2c(NNC(=O)Cc3cccc4ccccc34)ncnc21
O=c1ccn([C@@H]2O[C@H](COP(=O)(O)OP(=O)(O)OP(=O)(O)O)[C@@H](O)[C@H]2O)c(=O)[nH]1
CCC/C(C)=N\Nc1nc2c(c(=O)n(C)c(=O)n2C)n1C
O=C1CN(Cc2ccccc2)S(=O)(=O)c2ccccc21
CCc1nnc(NC(=O)[C@@H](NC(=O)c2cccc(C)c2)C(C)C)s1
O=[N+]([O-])c1ccccc1S(=O)(=O)Nc1cccc2cccnc12
N#Cc1c(C(F)(F)F)cc(-c2cccs2)nc1N1CCCCC1
COc1ccc2nc(NC(=O)[C@@H]3CCCN3C(=O)c3cccs3)sc2c1
Cc1ccc(OCCCCN2CCCCC2)c(Br)c1
C[C@H]1Cc2c(-c3ccccc3)nc3c(c2CO1)CN(C(=O)C1CC1)CC3 -2.96% [at 13.1 µM]
COc1ccc(-c2nc3c(c4c2C[C@H](c2ccccc2)OC4)CN(S(=O)(=O)c2c(C)noc2C)CC3)c(C)c1 2.29% [at 13.1 µM]
CCOC(=O)C1=C(CSc2nnnn2C)N(C)C(=O)NC1c1ccccc1 (stereo not given)
